MITF primary: MITF inhibitors, primary screen, biochemical, AlphaScreen, human; Microphthalmia-associated transcription factor (Homo sapiens), O75030; AlphaScreen MITF homodimerization, bead proximity signal; inhibition, % at 2.6 µM; 650,000 compounds, 0.91% hits; in the data active means inhibition above about 50%
TEAD-YAP inh: TEAD-YAP interaction inhibition, primary screen, TEAD-YAP interaction inhibitor project, luminescence, HEK-TIYL cells; TEAD-Gal4/YAP UAS-luciferase luminescence; inhibition, % at 9.12 µM; 640,000 compounds, 1.4% hits; AID 1259422, 2018; in the data active means inhibition above about 32%
GPR151 activ: activators of human GPR151, primary screen, cell-based, PathHunter beta-arrestin, luminescence; PathHunter beta-arrestin GPR151 cells; G-protein coupled receptor 151 (Homo sapiens), Q8TDV0; 650,000 compounds, 1% hits; activation, % at 11.2 µM; AID 1508602, 2020; in the data active means activation above about 4.9%
FBW7 activator: FBW7 E3 ligase activators, primary screen, biochemical, AlphaScreen, human | AlphaScreen FBW7–phospho-cyclin E peptide binding, activator screen | normalized activity (activation), % at 26.1 µM | 650,000 compounds, 0.13% hits; in the data active means normalized activity above about 1.9%;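 further: purified mutant Fbw7 with reduced substrate affinity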
Target sequence (Q969H0 whole entry, looked up): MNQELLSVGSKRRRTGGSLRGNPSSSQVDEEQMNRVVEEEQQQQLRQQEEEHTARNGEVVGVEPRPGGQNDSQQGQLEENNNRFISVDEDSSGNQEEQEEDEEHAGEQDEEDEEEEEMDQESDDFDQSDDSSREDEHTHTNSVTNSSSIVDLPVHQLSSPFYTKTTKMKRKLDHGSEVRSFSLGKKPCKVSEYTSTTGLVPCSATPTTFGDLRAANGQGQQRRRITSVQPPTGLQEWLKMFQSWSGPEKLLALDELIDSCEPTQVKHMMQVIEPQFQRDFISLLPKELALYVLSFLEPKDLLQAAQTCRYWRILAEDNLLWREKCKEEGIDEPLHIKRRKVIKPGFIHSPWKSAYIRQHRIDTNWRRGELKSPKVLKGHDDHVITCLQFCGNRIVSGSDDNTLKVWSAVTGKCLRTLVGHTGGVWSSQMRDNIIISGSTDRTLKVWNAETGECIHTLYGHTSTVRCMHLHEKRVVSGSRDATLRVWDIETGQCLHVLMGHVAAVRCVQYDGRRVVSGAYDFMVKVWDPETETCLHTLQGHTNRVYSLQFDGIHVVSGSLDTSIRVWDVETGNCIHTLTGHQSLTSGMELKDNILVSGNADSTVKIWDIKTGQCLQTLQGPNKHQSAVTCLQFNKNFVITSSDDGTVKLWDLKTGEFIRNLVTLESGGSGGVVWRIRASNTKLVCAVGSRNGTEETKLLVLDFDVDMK
Numbers stand for hits; – = inactive; ! = not active in a repeat. Rows were chosen to be rich in hits. Some 3.5% of all compounds tested hit in one or more screens of this group.

SMILES | MITF primary | TEAD-YAP inh | GPR151 activ | FBW7 activator
O=C(Nc1ccc(Oc2ccccc2)cc1)c1cc(N2CCOCC2)nc2ccccc12 | – | – | – | –
COc1ccc(CC(=O)NCc2ccc(C)cc2)cc1 | – | – | – | –
Cc1ccccc1OCC(=O)Nc1ccccn1 | – | 42.3 | – | –
CC(C)n1cnc2c(NCc3nc4ccccc4[nH]3)nc(Nc3ccncc3)nc21 | – | 90 | – | –
COc1ccc(OC)c(C2C=C(c3ccc(C)cc3)Nc3ncnn32)c1 (stereo not given) | – | 66 | – | –
Fc1ccc2nc(Nc3nc(-c4ccccn4)cs3)sc2c1 | – | 52 | – | –
COc1ccc(Br)cc1CN1CCCCC1 | – | – | – | –
O=C(CN1CCN(c2nc(-c3ccccc3)cs2)CC1)Nc1ccccc1[N+](=O)[O-] | – | – | – | –
CC(NC(=O)COc1ccccc1C#N)c1ccccc1 (stereo not given) | – | – | – | –
COc1cc(/C=C/C(=O)Nc2c3c(nn2-c2ccccc2)CSC3)cc(OC)c1OC | – | – | – | –
Cc1cccc(N=c2oc3ccccc3cc2-c2nc3ccccc3[nH]2)c1 | – | 46.5 | – | –
COc1ccc(C2C=C(c3ccc(C)cc3)Nc3ncnn32)cc1OC (stereo not given) | – | 54 | – | –
Cc1ccc(NC(=S)N(Cc2ccccc2)Cc2cccs2)cc1Cl | – | 36 | – | –
c1ccc(-c2ccc(CN3CCSCC3)cc2)cc1 | – | – | – | –
CCOC(=O)C(C)N1C(=O)S/C(=C/c2cc(C)n(-c3ccccn3)c2C)C1=O (stereo not given) | – | – | – | –
COc1cc(C2C(C#N)=C(N)N(c3ccc(C)cc3)C3=C2C(=O)CCC3)cc(OC)c1OC (stereo not given) | – | 61 | – | –
COc1ccc(NC(=S)NC(=O)c2cc(OC)cc(OC)c2)cc1 | – | – | – | –
CCCCCOc1ccc(NC(=O)CSc2cccc3cccnc23)cc1 | – | 37 | – | –
Cc1ccc(-c2cccc3cnc(Nc4ccc(C(=O)N5CCN(C)CC5)cc4)nc23)cn1 | – | 55 | – | –
O=C1N[C@@H](Cc2c[nH]c3ccccc23)C(=O)N2C[C@@H](NCc3nc(-c4ccc(F)cc4)cs3)C[C@@H]12 | – | – | – | –
O=S(=O)(c1ccc(F)cc1)N1CCN(C2CCCCCC2)CC1 | – | – | – | –
CC(=O)N1CCN(c2nc(-c3ccccc3)c3cc(Cl)ccc3n2)CC1 | – | – | – | –
O=C(Cc1ccc(Br)cc1)N1CCC(c2nc3ccncc3c(=O)[nH]2)C1 (stereo not given) | – | – | – | 2.3
CCOc1cccc(/C=N\NC(=O)c2ccc(Br)cc2)c1O | – | – | – | –
CNC(=O)c1c(NC(=O)c2cccc(C)c2)sc2c1CCC2 | – | – | – | –
SMILES | MITF primary | TEAD-YAP inh | GPR151 activ | FBW7 activator
COc1ccccc1CNS(=O)(=O)c1ccc(F)c(C(=O)Nc2ccc(C(C)C)cc2)c1 | – | – | – | –
Cc1c(/C=C(\C#N)c2ccccn2)cc(C#N)n1C | – | – | – | –
Cc1cc(C(=O)N/N=C\c2cc(C(C)(C)C)ccc2O)n[nH]1 | – | – | – | –
CN(C)CCOc1cc(-c2cn[nH]c2)ccc1N | 54.0 | – | – | –
CCOc1cc(/C=N/NC(=O)c2cc(O)c(O)c(O)c2)ccc1O | 82 | – | – | –
CCn1c(=N)c(C(=O)NC)cc2c(=O)n3cccc(C)c3nc21 | – | 32.2 | – | –
O=C(CNC(=S)N(Cc1ccccc1)Cc1cccs1)NCc1ccccc1 | – | – | – | –
CC(C)c1ccc(CNC(=O)C(=O)NCc2cccnc2)cc1 | – | 47 | – | –
COc1ccc(CNc2ccnc3c(-c4ccccc4)cnn23)cc1 | – | – | – | 1.9
O=C1c2c(O)ccc(O)c2C(=O)c2c(NCCNCCO)ccc(NCCNCCO)c21 | 52! | 55 | – | –
COc1ccc2cc3c(N)nn(C(=O)c4ccccc4C)c3nc2c1 | – | 44.5 | – | –
O=c1c(O)c(-c2ccc(F)c(Oc3ccccc3)c2)oc2ccccc12 | – | – | – | –
O=C(CNC1CCCC1)Nc1ccccc1N1CCCCCC1 | – | – | – | –
Nc1ccc(Oc2ccc3c(c2)C(=O)N(c2cccc(N)c2)C3=O)cc1 | – | – | – | 3.4
O=C(O)CCn1c(SCc2ccc(Cl)cc2)nc2ccsc2c1=O | – | – | – | –

Screening data as filed in PubChem.
